Screens (PubChem)
Most compounds without a hit are left out; they make up all but 5.8% or so of the library.
VP16 counter: inhibits Gal4-VP16 luciferase reporter, ROR gamma counter-screen | Drosophila S2 Gal4-VP16 UAS-luciferase, luminescence, 20 h | Potency, µM (doses to about 53.6 µM), most hits filed as inhibitors | 310,000 compounds, 3.5% hits | AID 2546;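 also: Gal4-VP16 expression switched on by copper sulfate through the metallothionein promoter; nearly all actives have a fitted effect of over 50% in size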
RORg inh: inhibitors of mouse ROR gamma transcriptional activity; P51450; Drosophila S2 Gal4-RORgamma UAS-luciferase reporter, 20 h; Potency, µM (top dose mostly 53.6 µM), most hits filed as inhibitors; 310,000 compounds, 5.4% hits; AID 2551; also: nearly all actives have a fitted effect of over 60% in size
Target sequence (P51450 whole entry, looked up, the tested form may be a part): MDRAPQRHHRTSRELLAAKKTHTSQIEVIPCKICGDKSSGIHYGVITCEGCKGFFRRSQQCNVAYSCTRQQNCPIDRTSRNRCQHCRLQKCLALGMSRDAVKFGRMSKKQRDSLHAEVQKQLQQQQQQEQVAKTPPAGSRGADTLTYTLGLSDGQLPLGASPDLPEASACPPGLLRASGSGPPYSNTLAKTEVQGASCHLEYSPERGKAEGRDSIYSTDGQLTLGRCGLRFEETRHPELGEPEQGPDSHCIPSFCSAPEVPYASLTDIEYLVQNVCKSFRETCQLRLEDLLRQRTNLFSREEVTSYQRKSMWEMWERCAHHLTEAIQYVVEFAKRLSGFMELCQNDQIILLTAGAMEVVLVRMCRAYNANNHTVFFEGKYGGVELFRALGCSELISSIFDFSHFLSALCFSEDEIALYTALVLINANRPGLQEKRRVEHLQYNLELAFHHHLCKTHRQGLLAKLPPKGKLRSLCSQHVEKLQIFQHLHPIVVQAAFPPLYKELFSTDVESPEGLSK
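In this cell-based reporter format, copper sulfate (700 uM final) drives Gal4–ROR gamma fusion expression from a metallothionein promoter in Drosophila Schneider cells; compounds preincubated 1 hr, reporter read after 20 hr at ambient temperature.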
uPA generation: inhibitors of cell surface uPA generation. cell surface uPA generation assay, qHTS. Potency, µM (series often up to 38.3 µM), hits mostly inhibitors. 330,000 compounds, 0.31% hits. AID 540303; active = well fitted inhibition curve with a large enough effect; inconclusive = small, poorly fitted or top-dose-only effect; inactive = no such curve, though single readings can be large or run the other way; tested in mouse RAW 264.7 cells; also: nearly all actives have a fitted effect of over 55% in size
TRPV1 ag: activates the human vanilloid receptor TRPV1; TRPV1-expressing cells, Fluo-8 calcium influx, agonist mode; 320,000 compounds, 0.19% hits; Q8NER1; AID 540275; activation, % at 8.33 µM; in the data active = activation above about 80%; inconclusive = between about 30% and that limit
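Cells expressing TRPV1 were dye-loaded with Fluo-8 and read kinetically: 10 s baseline, 3 min after compound (agonist portion), then 2 min after EC20 capsaicin (allosteric enhancer portion). Calcium-bound dye fluorescence at 480/520 nm.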
TRPV1 PAM: enhances activation of the human vanilloid receptor TRPV1. TRPV1-expressing cells, Fluo-8 calcium influx, capsaicin EC20 potentiation. potentiation, % at 8.33 µM. 320,000 compounds, 0.02% hits. AID 540277; in the data active = potentiation above about 80%; inconclusive = between about 30% and that limit
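TRPV1-expressing cells were cultured overnight at 35.5C and loaded with Fluo-8 calcium dye for 40 to 90 min at room temperature. After a 10 s baseline, compound was added and calcium influx was read kinetically for 3 min (ex 480/em 520 nm).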
Each line names hits and unclear results; the compound was inactive in the other large screens. Unless noted, calls follow the shape of the dose curve; as a rule, active = well fitted curve in the direction sought with a large enough effect; inconclusive = small, poorly fitted or top-dose-only effect, or another doubt; inactive = no such curve, though single readings can be large; an effect the other way counts as inactive or inconclusive.

CCOC(=O)CSc1cccc2cccnc12	VP16 counter 10µM, RORg inh inconclusive
CCOC(=O)c1ccc(NC(=O)c2nc[nH]c2C(=O)N[C@@H](C)C(=O)OC(C)(C)C)cc1	RORg inh inconclusive
COc1ccc(C(=O)NC(C)c2nc3ccccc3n2C)cc1OC (stereo unspecified)	none (no result: VP16 counter)
COc1ccc(-n2c(-c3cc(-c4ccccc4)sc3N)n[nH]c2=S)cc1	VP16 counter inconclusive, RORg inh 2.5µM
CC[C@@]1(O)C[C@H](O[C@H]2C[C@@H](N(C)C)[C@@H](O[C@H]3C[C@@H](O)[C@@H](O[C@H]4CCC(=O)[C@@H](C)O4)[C@@H](C)O3)[C@@H](C)O2)c2c(cc3c(c2O)C(=O)c2c(O)cccc2C3=O)[C@H]1C(=O)OC	VP16 counter 0.56µM, RORg inh 0.32µM (no result: uPA generation, TRPV1 ag, TRPV1 PAM)
CN(Cc1ccc(F)cc1)Cc1nc(CCc2ccccc2)no1	none
COc1ccc(C(=O)NN(C)c2nc(C(F)(F)F)nc3ccccc23)cc1	VP16 counter inconclusive, RORg inh 3.2µM
COCCNc1nnc(SCC(=O)c2c[nH]c3ccccc23)s1	VP16 counter 35.5µM, RORg inh inconclusive
Cc1ccc(-c2n[nH]c(=S)n2/N=C/c2sccc2C)cc1	RORg inh inconclusive
O=C(N/N=C\c1ccc(CNS(=O)(=O)c2ccc(Cl)cc2)o1)C(=O)Nc1ccc(Oc2ccccc2)cc1	VP16 counter 13µM, RORg inh 13µM
CNC[C@@H](CC1CCCCC1)NC[C@H](CC(C)C)NCCc1cccc(C(F)(F)F)c1	VP16 counter inconclusive, RORg inh 11µM, uPA generation inconclusive
Cc1ccc(C)c(-n2c(-c3ccncc3)n[nH]c2=S)c1	RORg inh 10µM
CCc1ccc(OCc2n[nH]c(=S)n2C(C)CCCC(C)C)cc1 (stereo unspecified)	RORg inh 6.3µM
Cc1ccnc(NC(=O)c2ccc3c(c2)OCO3)c1	VP16 counter inconclusive, RORg inh 12.6µM, TRPV1 ag inconclusive
NS(=O)(=O)c1ccc(NC(=S)NC2CCCCC2)cc1	none
O=C(CC1NCCC[C@H]1O)Cn1cnc2cc(Br)c(Cl)cc2c1=O (stereo partly specified)	none (no result: uPA generation, TRPV1 ag, TRPV1 PAM)
O=C(COC(=O)c1ccc(Cl)nc1)NCCC1=CCCCC1	none
O=C(N/N=C/c1cccs1)c1cccc(NC(=O)c2ccc(Cl)cc2)c1	VP16 counter 13µM, RORg inh 10µM, TRPV1 ag inconclusive (no result: uPA generation)
O=C(NC(=S)Nc1ccccc1Cl)c1ccco1	VP16 counter inconclusive, RORg inh 13µM
CCOC(=O)c1ccc(NC(=O)c2nc[nH]c2C(=O)NC)cc1	RORg inh 10µM
O=C(CSc1nc(=O)n2ccccc2n1)N1CCCc2ccccc21	none (no result: VP16 counter, RORg inh)
Cc1nn(-c2ccc(C(=O)O)cc2)c(N)c1-c1ccccc1	VP16 counter inconclusive, RORg inh 10µM
C=CCn1c(O)c(N=NC(=S)Nc2ccc(OC)cc2)c2ccccc21	VP16 counter 3.98µM, RORg inh 3.16µM
O=C(CNCc1cccs1)Nc1ccc(OC(F)(F)F)cc1	none
C/C(=N\Nc1nnc(C)c(=O)[nH]1)C(=O)O	none (no result: uPA generation)
CC(C)NC(=S)N/N=C1\CCCc2ccccc21	VP16 counter 3.98µM, RORg inh 1.58µM
C=CCN1CN(CCc2ccccc2)CNC1=S	VP16 counter 16µM, RORg inh 1.6µM
COc1cc(C(=O)Nc2ccc3c(c2)ncn3C)cc(OC)c1OC	uPA generation inconclusive
CCCCc1ccc(NC(=S)NCc2cccnc2)cc1	VP16 counter inconclusive, RORg inh inconclusive, TRPV1 ag inconclusive
COc1ccccc1CNc1ncncc1-c1ccc(N(C)C)cc1	RORg inh 22µM (no result: uPA generation, TRPV1 ag, TRPV1 PAM)
CC1(C)C(C=C(Cl)Cl)C1C(=O)N1CCN(c2ccccc2)CC1 (stereo unspecified)	TRPV1 ag inconclusive
COc1cc(C(=O)Nc2ccc3c(c2)nc(C)n3C)cc(OC)c1OC	uPA generation 5.6µM, TRPV1 PAM inconclusive
Clc1ccc(COn2c(-c3ccccc3)nc3ccccc32)cc1	VP16 counter inconclusive, RORg inh 10µM, TRPV1 ag inconclusive
CN1CCN(NC(=O)c2cc(-c3cccc(Cl)c3)nc3ccccc23)CC1	RORg inh inconclusive
O=C(OCC(=O)N1CCOCC1)c1c(Cl)ccc(Cl)c1Cl	none
CCCCCCCCCCCCCCCC[N+](C)(C)CC	uPA generation inconclusive
O=C(Nc1nc2ccccc2[nH]1)c1ccc(OC(F)F)cc1	VP16 counter inconclusive, RORg inh 5.6µM
C/C(=N\NC(=O)CC#N)c1cc2ccccc2oc1=O	VP16 counter 6.3µM, RORg inh 6.3µM
COCc1nnc(NC(=O)CSCc2ccccc2)s1	RORg inh 11.2µM
CC(C)(C)OC(=O)NCCCC[C@H](NC(=O)c1nc[nH]c1C(=O)N1CCN(c2ccccc2)CC1)C(=O)OC(C)(C)C	VP16 counter inconclusive, RORg inh 13µM
CCc1ccccc1OC[C@@H](O)CN[C@H]1CCCc2ccccc21	VP16 counter 14µM, RORg inh 7.1µM
CCN(Cc1nc2cc(OC)c(OC)cc2c(=O)[nH]1)C(=O)c1ccc(S(=O)(=O)N(C)C)cc1	none
COc1cc(CC(=O)N(C)CC(=O)Nc2ccc(Cl)c(C(F)(F)F)c2)cc(OC)c1OC	none
CCOC(=O)N1CCC(=NNC(=O)c2ccccc2F)CC1	none
NC(=S)N/N=C/c1cc([N+](=O)[O-])ccc1OCCOc1ccccc1	none
COc1ccc(-c2nc(-c3ccccn3)ncc2S(C)(=O)=O)cc1	none
Cc1cc(C)cc(-n2ncc3c2CCCC3NC(=O)c2cc(C)n(C)n2)c1 (stereo unspecified)	none
Nc1sc(-c2ccccc2)cc1-c1n[nH]c(=S)n1C1CCCCC1	VP16 counter inconclusive, RORg inh 2.2µM
O=C(/C=C/Nc1ccccc1F)c1ccc(Br)cc1	VP16 counter inconclusive, RORg inh 10µM
COc1ccc(-n2cc(CNCC3CCOCC3)c(-c3cccc(F)c3)n2)cc1	none
CCN(CC)c1ccc(S(=O)(=O)N(CC)CC)cc1NC(=O)c1cccnc1	none
CC(=O)c1ccccc1[N+](=O)[O-]	none (no result: uPA generation, TRPV1 ag, TRPV1 PAM)
O=C(O)CSc1nc2ccccc2nc1Cc1ccccc1F	none
CCOCCOc1cccc(C(=O)NC(C)c2ccc3ccccc3c2)c1 (stereo unspecified)	RORg inh inconclusive
CC(C)Oc1ccc(C(=O)Nc2nc3ccccc3[nH]2)cc1	VP16 counter 2.8µM, RORg inh 1.1µM
COc1ccccc1C(=O)NCC(=O)NC(C)CCc1ccccc1 (stereo unspecified)	VP16 counter 14.1µM, RORg inh 6.31µM
S=C(NCc1ccco1)Nc1cccc(Cl)c1	VP16 counter 7.1µM, RORg inh 1.8µM, TRPV1 ag inconclusive (no result: uPA generation)
CCOc1ccc(C(=O)NC(=S)N2CCN(c3ccc(C(F)(F)F)cc3[N+](=O)[O-])CC2)cc1	VP16 counter 0.25µM, RORg inh 0.32µM
CCc1ccccc1NC(=S)NC1CC2CCC(C1)N2Cc1ccc(F)cc1 (stereo unspecified)	VP16 counter inconclusive, RORg inh 7.1µM
